# Compound activity (PubChem)
# Shown are actives, neighbours in structure and some others; about 19% of the full set was active somewhere.
# HT1080 IDH1KD tx – qHTS for induction of synthetic lethality in tumor cells producing 2HG: qHTS for the HT-1080-IDH1KD cell line | Potency, µM (highest dose often 46.1 µM), hits mostly cytotoxic | 360,000 compounds, 2% hits | HT-1080 IDH1 knockdown viability, ATP luminescence, 48 h
#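 HT-1080-IDH1KD cells (IDH1 knocked down), 750/well in RPMI with 5% FBS, treated with compound 48 h at 37 degrees C. Viability by CellTiter-Glo luminescence, normalised to DMSO and no-cell wells; concentration-response curves classed.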
# TDP1 cell CPT – qHTS for Inhibitors of human tyrosyl-DNA phosphodiesterase 1 (TDP1): qHTS in cells in presence of CPT | chicken DT40 Tdp1-/-;hTDP1 cells + 20 nM CPT, ATP luminescence, 48 h | Potency, µM (doses to about 46.2 µM), actives largely listed as inhibitors | 420,000 compounds, 12% hits; note: nearly all actives have a fitted effect of over 55% in size
#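 Chicken DT40 Tdp1-/- cells complemented with human TDP1, 400 cells/well, exposed to compounds plus 20 nM camptothecin for at least 48 h at 37 C; viability read as ATP content by CellTiter-Glo luminescence.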
# DT40 TDP1 no CPT – qHTS for Inhibitors of human tyrosyl-DNA phosphodiesterase 1 (TDP1): qHTS in cells in absence of CPT; DT40 Tdp1-/- hTDP1 cells, no CPT, ATP luminescence, 48 h; Potency, µM (titrated, usually from 46.2 µM), usual class: inhibitors; 420,000 compounds, 15% hits; note: nearly all actives have a fitted effect of over 55% in size
#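 Chicken DT40 Tdp1-/- cells stably complemented with human TDP1 were seeded at 400 cells/well with DMSO in place of 20 nM camptothecin. After compound pinning, cells grew at least 48 hr at 37 °C; viability read by CellTiter-Glo luminescence.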
# HT1080-NT tox – qHTS for induction of synthetic lethality in tumor cells producing 2HG: qHTS for the HT-1080-NT fibrosarcoma cell line | HT-1080-NT fibrosarcoma viability, CellTiter-Glo ATP luminescence, 48 h | Potency, µM (highest dose often 46.1 µM), hits mostly cytotoxic | 360,000 compounds, 1.6% hits;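 note: NT is the 2HG producing partner of a matched IDH1 knockdown line; nearly all actives have a fitted effect of over 55% in size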
#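 Fibrosarcoma NT cells, 750 per well in 5% FBS RPMI, were exposed to compound for 48 hours. Viability: CellTiter-Glo luminescence.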
# IL1B secr inh – qHTS for Inhibitors of Inflammasome Signaling: IL-1-beta AlphaLISA Primary Screen; THP-1 LPS/ATP IL-1B secretion, AlphaLISA, 16 h; stronger effect = lower value; activity change, % at 57.5 µM; 360,000 compounds, 4.7% hits; in the data active = activity change below about -50%; inconclusive = mostly about -30% to -49%
#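 THP-1 cells pretreated 1 hr with compounds (up to 57.5 uM final), then stimulated with LPS (250 ng/mL final) plus ATP (1.25 mM final); secreted IL-1B measured by AlphaLISA after 16 hr, decreased signal indicating inhibition.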
# Hits are given with their value; 0 = inactive; ? = inconclusive; - = no result shown; [ ] = another dose, or the depositor's remark. Unless noted, calls come from the whole dose curve; as a rule, active = well fitted curve in the direction sought with a large enough effect; inconclusive = small, poorly fitted or top-dose-only effect, or another doubt; inactive = no such curve, though single readings can be large; an effect the other way counts as inactive or inconclusive.
SMILES,HT1080 IDH1KD tx,TDP1 cell CPT,DT40 TDP1 no CPT,HT1080-NT tox,IL1B secr inh
N#Cc1nc(N2CCCC2)nc(N2CCCC2)n1,?,12.6µM,14.1µM,0,-91.5
CC(=O)Nc1ccc(-c2nnc(SCC(=O)c3ccc4c(c3)Cc3ccccc3-4)n2C)cc1,?,13µM,12µM,0,0
CCN1CCN(C(=O)c2sc3ncnc(NCC4CCCO4)c3c2C)CC1 (stereo not drawn),-,0,0,-,-
CC1(C(=O)NS(=O)(=O)c2ccc(F)cc2F)CCN1C(=O)Cc1ccc(Cl)cc1Cl (stereo not drawn),0,0,0,0,0
CN(C)c1ccc(/C=C/c2nc3ccccc3s2)cc1Cl,-,5.01µM,2.82µM,-,-
Cc1ccn2c(Nc3ccc(F)cc3)c(-c3ccc(C)o3)nc2c1,-,16µM,?,-,-
Cc1ccc(/C=N/Nc2ccc(C(=O)O)cc2)o1,0,0,0,0,0
CC1(C(=O)Nc2ccc3c(c2)OCCO3)CN(S(C)(=O)=O)CC(=O)N1CCCn1ccnc1 (stereo not drawn),0,0,0,0,?
CC(=O)N1CCN(CC(=O)Nc2ccccc2Sc2ccccc2)CC1,0,?,23µM,0,0
C=CCn1c(SCC(=O)NNC(=S)Nc2ccccc2)nnc1-c1ccccc1,0,0,0,0,-
Cc1cc(O)c2c(c1)O[C@@]1(C)CC[C@H]3C(C)(C)CCCC34CO[C@@H]2[C@H]41 (stereo partly drawn),-,?,16.8µM,-,-
Cc1ccnc(NC(=O)CCc2c(C)nc3ncnn3c2C)c1,0,0,0,0,0
O=S1(=O)CCO[C@H]2Cc3ccccc3[C@H]2N1Cc1ccc(Cl)cc1,0,?,?,0,0
COc1cc(Cl)c(C)cc1Nc1nc2ccccc2c2nnc(C)n12,-,0,0,-,-
COc1ccc(C(C(=O)NC2CCCCC2)N(Cc2cccnc2)C(=O)c2snc(C(N)=O)c2N)cc1 (stereo not drawn),0,0,0,0,0
CC1Cc2ccccc2N1C(=O)CCS(=O)(=O)c1ccc2c(c1)NC(=O)CS2 (stereo not drawn),0,23µM,?,0,0
COC(=O)N(C)C[C@H]1OCc2cn(nn2)CCCC(=O)N([C@@H](C)CO)C[C@@H]1C,0,0,0,0,0
O=C(CN1C(=O)C(=O)c2ccccc21)NC1CCCCC1,0,25.9µM,23.1µM,0,0
COc1ccc(C(C(=O)NC2CCCCC2)N(C(=O)CCl)c2ccc(C)cc2)cc1 (stereo not drawn),1.2µM,1.8µM,1.6µM,0.82µM,-106
CC(C)C(=O)Nc1cccc(C(=O)Nc2cc([N+](=O)[O-])ccc2Cl)c1,0,0,?,0,0
CCN(CC)C(=O)[C@H]1C[C@H](CC(=O)NCc2ccco2)C(=O)N2CCc3c([nH]c4cc(-c5ccco5)ccc34)[C@]12C,0,?,?,0,0
CC(C)c1nc(SCC(=O)N2CCCc3ccccc32)c2c(=O)n(C)c(=O)n(C)c2n1,0,7.3µM,6.5µM,?,0
COc1ccc(OC)c(Nc2nc(=O)c3cccnc3s2)c1,0,20.6µM,0,0,0
Cc1nc(NCCc2ccccc2)c2oc3ccccc3c2n1,?,8.2µM,9.2µM,0,0
CC[N+]1(CC)CCC(=C(c2ccccc2)c2ccccc2)C1C (stereo not drawn),-,5.3µM,3.3µM,-,-
SMILES,HT1080 IDH1KD tx,TDP1 cell CPT,DT40 TDP1 no CPT,HT1080-NT tox,IL1B secr inh
Cc1ccc2nc(-c3cccc(Cl)c3)c(Cc3ccccc3)n2c1,0,21µM,16µM,0,0
CCn1c(SCC(=O)c2ccccc2)nnc1-c1cc2cc(Br)ccc2o1,0[9.24 µM],?,9.2µM,0,0
O=c1/c(=C\c2ccc(O)cc2)sc2nc(-c3ccccc3)c(-c3ccccc3)n12,0,?,?,0,-57
Cc1ccccc1NC1=C/C(=N\S(=O)(=O)c2ccc(C(=O)O)cc2)c2ccccc2C1=O,23µM,16µM,18µM,23µM,-90
Cc1ccc(OCC(=O)OCC(=O)NC2CCS(=O)(=O)C2)cc1C (stereo not drawn),0,0,0,0,0
COc1ccccc1NCC(=O)N/N=C/c1c(O)ccc2ccccc12,10.3µM,5.8µM,2.91µM,14.6µM,0
CC(Cc1n[nH]c(=S)n1N)c1ccccc1 (stereo not drawn),0,0,0,0,0
O=C(NCCC(F)(F)F)C1Cc2c(-c3cccc(F)c3)ccnc2O1 (stereo not drawn),0,0,0,0,0
CN1CCN(CCCNC(=O)c2ccc(/C=C3\Sc4ccccc4N(Cc4ccccc4F)C3=O)cc2)CC1,?,?,?,23µM,0
O=C(c1ccc(F)c(F)c1)N1CCOc2ccc(CN3CCN(CCO)CC3)cc2C1,-,0,0,-,-
CCN(CC)C(=O)c1cccc(-c2csc(C(O)c3ccc(F)c(OC)c3)n2)c1 (stereo not drawn),?,18µM,16µM,1µM,0
CN(c1ccccc1)S(=O)(=O)c1cccc(NC(=O)c2ccc(=O)[nH]c2)c1,0,?,?,0,0
O=C(CNC(=O)c1sc2ccccc2c1Cl)Nc1ccccc1F,0,0,0,0,0
CCOc1ccc(-c2cc(C(=O)NCc3cc(OC)cc(OC)c3)[nH]n2)c(C)c1,0,20.6µM,?,0,0
CN1CCC(N(C)S(=O)(=O)c2ccc(NC(=O)COc3ccc(F)cc3Cl)cc2)CC1,0,0,?,0,0
O=C(CN1CCN(c2ccccc2F)CC1)c1c[nH]c2ccccc12,0,?,?,0,0
O=C(CNS(=O)(=O)c1ccc(F)cc1)N1CCCC1,0,0,0,0,0
CC1CCC(NC(=O)CCS(=O)(=O)c2ccc3c(c2)NC(=O)CS3)CC1 (stereo not drawn),0,0,0,0,0
O=C(CN1C(=O)CCSc2ccc(S(=O)(=O)N3CCCC3)cc21)Nc1ccccc1,0,0,0,0,0
C=CCC[C@@H](CCCCC)OC(=O)/C=C/[C@H](O)[C@@H](O)C[C@@H](O)CC=C,?,?,16µM,?,0
O=C(CN1CCN(c2ccccc2O)CC1)Nc1ccc2c(c1)CCC2,0,0,?,0,0
CN(C)CCCNC(=O)OC1CC2CC1[C@H]1CCCCN1C2=O (stereo partly drawn),0,0,0,0,0
CCCOc1cccc(C2c3c(oc4ccc(F)cc4c3=O)C(=O)N2CCc2ccc(OC)cc2)c1 (stereo not drawn),-,0,?,-,-
O=C(/C=C/c1ccccc1Cl)NC1CCS(=O)(=O)C1 (stereo not drawn),0,21µM,18µM,0,0
CN1/C(=C/C(=S)NC(=O)C2CCC2)C(C)(C)c2ccccc21,0,16µM,18µM,0,0
COc1cc(Cl)ccc1OCc1cc(C(=O)N2CCN(C3CCCCC3)CC2)no1,0,?,23µM,0,0
